Screens from PubChem BioAssay.
This is a sample that favours compounds with a hit; in the whole collection about 3.2% have one here.
PfGluPho inh – PfG6PD (Plasmodium falciparum) enzyme inhibition | PfGluPho enzyme, NADPH resazurin-diaphorase fluorescence | inhibition, % at 20 µM | 350,000 tested, 0.78% active | AID 504690;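 active = inhibition reaching at least a set limit at 20 µM in the primary screen, cut at about 59% in these data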;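 note: 0% = DMSO wells with substrate and 100% = DMSO wells lacking glucose-6-phosphate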
CRFBP-R2 block – blocks CRF-induced signaling of the CRF-BP/CRF-R2 complex. AID 588475. 350,000 tested, 0.59% active. inhibition, % at 11.8 µM. HEK293 CRF-R2/CRF-BP, CRF-induced calcium fluorescence;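 active = inhibition of the ligand-induced calcium signal above about 50% at the single tested concentration, limit read from the data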
CRFR2-BP ag – agonists of human CRF-binding protein/CRF-R2 receptor complex. HEK293 CRF-R2/CRF-BP, calcium dye fluorescence (FLIPR); percent of saturating CRF peptide response. activation, % at 13.2 µM. 350,000 tested, 0.46% active. AID 588473;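 active = activation of at least 50%, plus an integration ratio under a set limit after plate pattern correction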;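 note: plate controls were neutral control wells without compound for no effect and CRF at EC100 for full effect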
FAS TE block – FAS thioesterase (human) inhibition. P49327. recombinant FAS-TE, OMFH fluorogenic substrate, fluorescence endpoint. inhibition, % at 15 µM. 360,000 tested, 0.67% active. AID 602261;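 active = compounds whose normalised, plate-corrected inhibition of enzyme fluorescence in the single-dose primary screen is 50% or more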;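 note: 0% = DMSO with enzyme and 100% = substrate without enzyme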
Target sequence (P49327 whole entry, looked up): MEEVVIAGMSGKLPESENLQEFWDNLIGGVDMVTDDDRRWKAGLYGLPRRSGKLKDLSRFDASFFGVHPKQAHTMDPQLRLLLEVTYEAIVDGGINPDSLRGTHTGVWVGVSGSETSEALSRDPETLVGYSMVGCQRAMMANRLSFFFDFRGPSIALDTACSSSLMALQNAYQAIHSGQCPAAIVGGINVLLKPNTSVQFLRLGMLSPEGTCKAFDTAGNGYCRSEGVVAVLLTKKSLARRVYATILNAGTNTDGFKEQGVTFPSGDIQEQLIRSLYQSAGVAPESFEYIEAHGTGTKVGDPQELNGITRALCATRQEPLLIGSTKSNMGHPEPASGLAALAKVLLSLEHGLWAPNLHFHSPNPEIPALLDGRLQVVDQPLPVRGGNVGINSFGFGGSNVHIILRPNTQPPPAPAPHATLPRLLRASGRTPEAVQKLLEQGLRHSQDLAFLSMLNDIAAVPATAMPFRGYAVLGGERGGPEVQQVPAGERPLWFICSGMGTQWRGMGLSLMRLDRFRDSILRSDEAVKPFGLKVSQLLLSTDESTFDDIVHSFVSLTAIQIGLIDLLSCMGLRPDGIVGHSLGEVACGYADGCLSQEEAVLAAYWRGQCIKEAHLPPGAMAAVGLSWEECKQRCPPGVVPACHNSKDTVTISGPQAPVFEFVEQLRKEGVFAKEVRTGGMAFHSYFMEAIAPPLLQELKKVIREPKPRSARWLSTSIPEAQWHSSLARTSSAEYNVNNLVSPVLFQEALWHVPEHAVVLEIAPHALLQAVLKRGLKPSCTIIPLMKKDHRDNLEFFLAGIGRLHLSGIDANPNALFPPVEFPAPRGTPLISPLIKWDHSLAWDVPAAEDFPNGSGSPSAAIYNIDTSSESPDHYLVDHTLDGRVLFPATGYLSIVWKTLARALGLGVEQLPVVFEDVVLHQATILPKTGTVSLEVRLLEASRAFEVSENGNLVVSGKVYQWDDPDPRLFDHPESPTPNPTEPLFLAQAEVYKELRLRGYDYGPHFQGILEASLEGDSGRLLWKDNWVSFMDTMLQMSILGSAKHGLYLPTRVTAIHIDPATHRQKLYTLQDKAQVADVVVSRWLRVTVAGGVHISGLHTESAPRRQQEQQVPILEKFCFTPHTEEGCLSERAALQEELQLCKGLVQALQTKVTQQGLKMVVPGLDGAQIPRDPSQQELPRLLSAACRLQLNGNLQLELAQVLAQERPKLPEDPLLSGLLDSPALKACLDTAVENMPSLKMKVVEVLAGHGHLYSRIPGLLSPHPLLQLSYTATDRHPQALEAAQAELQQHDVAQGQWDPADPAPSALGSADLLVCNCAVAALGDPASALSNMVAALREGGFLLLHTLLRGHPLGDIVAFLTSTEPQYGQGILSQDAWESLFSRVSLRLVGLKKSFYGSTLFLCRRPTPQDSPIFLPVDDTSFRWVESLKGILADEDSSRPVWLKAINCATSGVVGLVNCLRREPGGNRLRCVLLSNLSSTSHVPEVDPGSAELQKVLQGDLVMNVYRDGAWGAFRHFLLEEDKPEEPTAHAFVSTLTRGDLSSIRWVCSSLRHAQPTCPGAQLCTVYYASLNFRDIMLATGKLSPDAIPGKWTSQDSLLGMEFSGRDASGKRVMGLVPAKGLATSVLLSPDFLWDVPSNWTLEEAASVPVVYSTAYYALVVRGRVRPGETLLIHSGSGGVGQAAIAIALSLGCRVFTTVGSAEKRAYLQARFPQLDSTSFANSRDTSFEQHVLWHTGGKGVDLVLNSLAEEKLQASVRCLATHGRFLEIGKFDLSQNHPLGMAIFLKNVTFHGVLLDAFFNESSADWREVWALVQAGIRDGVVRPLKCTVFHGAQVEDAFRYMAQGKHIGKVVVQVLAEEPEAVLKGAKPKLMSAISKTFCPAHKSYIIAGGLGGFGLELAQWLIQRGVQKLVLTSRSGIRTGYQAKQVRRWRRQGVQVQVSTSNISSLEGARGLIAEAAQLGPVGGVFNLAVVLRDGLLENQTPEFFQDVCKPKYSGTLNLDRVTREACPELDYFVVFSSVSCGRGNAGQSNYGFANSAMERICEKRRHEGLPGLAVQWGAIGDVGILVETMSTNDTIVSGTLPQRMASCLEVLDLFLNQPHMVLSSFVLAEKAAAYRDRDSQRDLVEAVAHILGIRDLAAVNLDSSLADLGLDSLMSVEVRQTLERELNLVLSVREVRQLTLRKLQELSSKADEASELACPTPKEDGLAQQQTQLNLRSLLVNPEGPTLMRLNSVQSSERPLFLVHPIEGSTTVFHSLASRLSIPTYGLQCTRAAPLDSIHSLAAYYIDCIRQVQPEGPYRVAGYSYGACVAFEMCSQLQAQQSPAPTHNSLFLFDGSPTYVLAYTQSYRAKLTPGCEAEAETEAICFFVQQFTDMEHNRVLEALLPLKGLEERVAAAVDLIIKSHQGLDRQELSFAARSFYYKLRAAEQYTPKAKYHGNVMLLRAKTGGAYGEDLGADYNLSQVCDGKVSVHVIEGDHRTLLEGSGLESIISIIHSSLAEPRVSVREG
aDG glyco act – increases alpha dystroglycan glycosylation | Pro5-aDG cells, alpha-DG glycosylation AlphaScreen (IIH6); 0% Pro5, 100% B10-LARGE cell signal | 360,000 tested, 0.22% active | activation, % at 10 µM;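 active = activation of at least 8% versus controls, or a plate z-score of at least 8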;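 note: Pro5 are CHO cells carrying HIG-tagged alpha-DG that lacks glycosylation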
Cardio protect – modulators protecting cardiomyocytes from myocardial damage | 360,000 tested, 0.63% active | protection from H2O2 cell death, % at 20 µM | H9c2 cardiomyocytes, H2O2 injury protection, ATPLite, 2 h;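 active = compounds giving at least 50% protection of heart cells from peroxide-induced death in the single-dose screen, raw or plate-pattern-corrected value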;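 note: 0% = DMSO wells with peroxide and 100% = DMSO wells without peroxide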
PfG6PD confirm – confirmation of Plasmodium falciparum G6PD inhibitors; shares compounds with PfGluPho inh; recombinant PfGluPho, NADPH-diaphorase-resazurin fluorescence; inhibition, % at 20 µM; 2,400 tested, 34% active; AID 504753;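 active = inhibition of at least 50% at 20 µM in any single replicate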;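 note: 0% = DMSO with substrate and 100% = DMSO lacking glucose-6-phosphate substrate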
Diaphorase 10uM – inhibits diaphorase or oxidizes, flagging false PfG6PD hits | inhibition, % at 20 µM | 820 tested, 39% active | diaphorase-coupled resazurin reduction, fluorescence, NADPH 10 uM | shares compounds with PfGluPho inh;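 active = average inhibition reaching 50% or more with the compound at 20 µM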;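 note: resorufin red fluorescence formed as diaphorase reduces resazurin using NADPH; 0% = DMSO with enzyme and 100% = DMSO without enzyme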
Diaphorase 30uM – counter-screen for P. falciparum G6PD inhibitors: diaphorase inhibitors, oxidizers. 820 tested, 29% active. Diaphorase/resazurin coupled assay, resorufin fluorescence, 30 uM NADPH. AID 504863. shares compounds with PfGluPho inh. inhibition, % at 20 µM;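 active = inhibition averaging 50% or more, tested at 20 µM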;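 note: 0% = DMSO with enzyme and 100% = DMSO wells lacking diaphorase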
Numbers without * were called inactive; . = not tested or not shown.

SMILES | PfGluPho inh | CRFBP-R2 block | CRFR2-BP ag | FAS TE block | aDG glyco act | Cardio protect | PfG6PD confirm | others
O=C(CN1C(=O)NC2(CCCCCC2)C1=O)NCc1ccccc1Cl | 3 | -7 | 1 | 0 | 0 | -6 | .
CSC1=C(C#N)C(c2ccc(C(C)C)cc2)CC(=O)N1 (stereo unspecified) | 5 | 21 | -3 | 4 | 0 | -12 | .
Cc1ccc2nc3c(c(N)c2c1)CCN3C | -17 | -2 | 0 | -8 | 0 | 3 | .
COc1ccccc1NC(=O)C(C)N(C)Cc1ccc(Cl)s1 (stereo unspecified) | -8 | -7 | 0 | 22 | 0 | -2 | .
CCOC(=O)c1ccc(N=c2ssnc2Cl)cc1 | 88* | 4 | 36 | -7 | 0 | -11 | 30
O=C(CCc1ccccc1)N1CCN(S(=O)(=O)c2cccs2)CC1 | -6 | 9 | 1 | -4 | 0 | -2 | .
COc1cccc(C(=O)COC(=O)CCC(=O)c2ccccc2)c1 | -7 | 3 | -1 | 6 | 0 | 4 | .
CN(C)C(=S)NC(=S)Nc1ccc2ccccc2c1 | 71* | -6 | -4 | 14 | 0 | -6 | 6
COc1cccc(C2=Nc3cccc4cccc(c34)N2)c1 | 73* | 19 | -3 | 18 | 0 | -2 | 38
Oc1ccc(NCc2ccccc2OCc2ccccc2)cc1 | 73* | -15 | 0 | 8 | 0 | -9 | 50* | Diaphorase 10uM=-10;Diaphorase 30uM=-16
COc1ccc(NC(=O)c2ccccc2)cc1NS(=O)(=O)c1ccc(F)cc1 | 12 | 16 | -5 | -2 | 0 | 6 | .
c1ccc(C2CCC(N3CCNCC3)CC2)cc1 (stereo unspecified) | -1 | 5 | 0 | -6 | 0 | 4 | .
CC1(C)CC[C@]2(C(=O)O[C@@H]3O[C@H](CO)[C@@H](O)[C@H](O)[C@H]3O)CC[C@]3(C)C(=CCC4[C@@]5(C)CC[C@H](O[C@@H]6O[C@H](C(=O)O)[C@@H](O[C@H]7OC[C@@H](O)[C@@H](O)[C@@H]7O)[C@H](O)[C@H]6O)C(C)(C)C5CC[C@]43C)[C@@H]2C1 (stereo partly specified) | 7 | -10 | 0 | -4 | 0 | -2 | .
CC1=NOC(=O)/C1=C\c1ccc(-c2cccc(Cl)c2)o1 | 72* | -44 | 64* | -8 | -1 | -22 | 11
O=C(Cc1csc(N2CCOCC2)n1)N/N=C/c1ccc(O)c(O)c1O | 72* | -11 | 0 | 0 | 0 | -2 | 62* | Diaphorase 10uM=57*;Diaphorase 30uM=64*
Cc1cccc(N2CC(O)(c3cccs3)[N+]3=C2CCCCC3)c1 (stereo unspecified) | -1 | -7 | 2 | -4 | 0 | -8 | .
O=C(CNC(=O)c1ccccc1)NCC(=O)OCC(=O)c1ccc([N+](=O)[O-])cc1 | 59* | 11 | -2 | -1 | 0 | 2 | 55* | Diaphorase 10uM=-18;Diaphorase 30uM=-16
CC1CCCCN1C(=O)Cn1c(=O)oc2cc(S(=O)(=O)N3CCCC3)ccc21 (stereo unspecified) | -16 | -18 | 5 | -7 | 0 | 2 | .
Cc1ccc(/C=C/C(=O)OCC(=O)NCc2cccs2)o1 | 61* | 11 | -2 | -2 | 0 | 3 | 6
CCn1c(SCc2nc3scc(-c4ccccc4)c3c(=O)[nH]2)nnc1-c1cccs1 | 47 | -12 | -3 | 9 | 0 | 0 | 49* | Diaphorase 10uM=49;Diaphorase 30uM=43
CCCS(=O)(=O)NC(=O)C1(C)CCN(C(=O)COc2ccc(Cl)cc2Cl)C1 (stereo unspecified) | . | . | . | -3 | 0 | 5 | .
CCCc1nc(SCc2ccc(Cl)cc2Cl)n[nH]1 | 72* | 59* | 0 | 0 | 0 | -2 | 44
COc1ccccc1/C=C/C(=O)NCC(=O)N/N=C/c1ccccc1 | -8 | -8 | 0 | -8 | 0 | -7 | .
CC(=O)C1=C(O)C(=O)N(c2ccc(O)cc2)C1c1ccccc1Cl (stereo unspecified) | -18 | 2 | 3 | -2 | 0 | 6 | .
CCN(CC(=O)NC(C)(C)C)C(=O)c1ccc2c(c1)S(=O)(=O)c1ccccc1C2=O | -2 | -3 | -2 | -6 | 0 | 9 | .
